# Test results from publication PMC7862700, “An all-to-all approach to the identification of sequence-specific readers for epigenetic DNA modifications on cytosine”.
# Legend:
# Experiment in all cases: DAPPL (digital affinity profiling via proximity ligation, sequencing); 10 mM Tris-HCl pH 7.5, 50 mM NaCl, 1 mM DTT, 4% glycerol, room temperature, 30 min; GST-TFs on glutathione beads, 16-mer random dsDNA library, 0.1% formaldehyde crosslink after washing; high values mean tight binding
# Details in all cases: protein: recombinant; tags: N-terminal GST; dsDNA, one strand shown
# ETV1 = ETV1 (Homo sapiens, UniProt P50549 1-477)
# Chain of ETV1 (P50549 whole entry, the tested form may be a part): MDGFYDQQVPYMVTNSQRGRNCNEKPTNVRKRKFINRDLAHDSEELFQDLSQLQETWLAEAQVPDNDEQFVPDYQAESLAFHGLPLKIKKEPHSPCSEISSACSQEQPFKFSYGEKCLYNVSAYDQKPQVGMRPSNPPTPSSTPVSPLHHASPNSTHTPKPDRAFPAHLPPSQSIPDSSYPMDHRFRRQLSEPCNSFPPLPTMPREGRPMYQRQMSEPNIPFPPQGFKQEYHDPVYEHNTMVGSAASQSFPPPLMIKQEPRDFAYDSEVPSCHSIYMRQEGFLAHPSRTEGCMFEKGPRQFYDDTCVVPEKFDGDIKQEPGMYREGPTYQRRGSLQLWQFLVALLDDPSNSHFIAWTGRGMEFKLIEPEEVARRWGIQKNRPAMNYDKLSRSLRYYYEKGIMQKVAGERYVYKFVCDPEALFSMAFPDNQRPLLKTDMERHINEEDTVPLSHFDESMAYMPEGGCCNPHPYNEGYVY
# Summary of the method: (§1)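 Binding signal is each hexamer's read frequency for a factor divided by its frequency in the tag-only sample. The factors were GST-fused human transcription factors from yeast, captured on glutathione beads, DNA-barcoded and pooled with that sample. Pools were incubated with 200 nmole of a random double-stranded 16-mer DNA library in Tris/NaCl/DTT/glycerol buffer at room temperature for 30 min, then washed, crosslinked with 0.1% formaldehyde, proximity-ligated with BsaI/T4 ligase (1 h, 37 °C), PCR-amplified and sequenced on an Illumina NextSeq500.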
# ERF = molecular target: T1, ERF (Homo sapiens, UniProt P50548 1-548)
# T1 sequence: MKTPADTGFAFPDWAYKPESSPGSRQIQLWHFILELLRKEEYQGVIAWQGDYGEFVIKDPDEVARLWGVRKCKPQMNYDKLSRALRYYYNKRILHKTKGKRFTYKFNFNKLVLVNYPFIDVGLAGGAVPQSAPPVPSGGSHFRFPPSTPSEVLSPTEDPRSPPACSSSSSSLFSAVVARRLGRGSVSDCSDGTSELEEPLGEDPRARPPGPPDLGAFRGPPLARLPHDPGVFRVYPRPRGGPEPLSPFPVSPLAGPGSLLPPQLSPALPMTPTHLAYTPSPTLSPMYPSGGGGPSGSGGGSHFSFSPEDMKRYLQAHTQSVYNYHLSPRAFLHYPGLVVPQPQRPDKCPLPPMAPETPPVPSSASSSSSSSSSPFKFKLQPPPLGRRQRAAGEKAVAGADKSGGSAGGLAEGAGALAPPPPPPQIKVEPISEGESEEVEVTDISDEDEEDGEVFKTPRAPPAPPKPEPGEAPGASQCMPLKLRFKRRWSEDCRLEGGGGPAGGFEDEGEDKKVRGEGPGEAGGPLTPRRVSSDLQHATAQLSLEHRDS
# Summary of the method: as §1
# ETV3L = molecular target: T2, ETV3L (Homo sapiens, UniProt Q6ZN32 1-361)
# T2 sequence: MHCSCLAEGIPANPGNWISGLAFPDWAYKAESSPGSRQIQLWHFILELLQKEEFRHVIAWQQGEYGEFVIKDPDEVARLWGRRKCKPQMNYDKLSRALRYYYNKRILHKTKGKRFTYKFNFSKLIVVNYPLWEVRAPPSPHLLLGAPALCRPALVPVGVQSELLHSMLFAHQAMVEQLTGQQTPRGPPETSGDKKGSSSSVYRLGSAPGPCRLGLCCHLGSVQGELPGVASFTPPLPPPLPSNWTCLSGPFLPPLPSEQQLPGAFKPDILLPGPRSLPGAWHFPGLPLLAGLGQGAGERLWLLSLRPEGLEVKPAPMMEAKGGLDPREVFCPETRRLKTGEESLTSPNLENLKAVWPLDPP
# Summary of the method: as §1
# ETS2 = molecular target: T3, ETS2 (Homo sapiens, UniProt P15036 1-469)
# T3 sequence: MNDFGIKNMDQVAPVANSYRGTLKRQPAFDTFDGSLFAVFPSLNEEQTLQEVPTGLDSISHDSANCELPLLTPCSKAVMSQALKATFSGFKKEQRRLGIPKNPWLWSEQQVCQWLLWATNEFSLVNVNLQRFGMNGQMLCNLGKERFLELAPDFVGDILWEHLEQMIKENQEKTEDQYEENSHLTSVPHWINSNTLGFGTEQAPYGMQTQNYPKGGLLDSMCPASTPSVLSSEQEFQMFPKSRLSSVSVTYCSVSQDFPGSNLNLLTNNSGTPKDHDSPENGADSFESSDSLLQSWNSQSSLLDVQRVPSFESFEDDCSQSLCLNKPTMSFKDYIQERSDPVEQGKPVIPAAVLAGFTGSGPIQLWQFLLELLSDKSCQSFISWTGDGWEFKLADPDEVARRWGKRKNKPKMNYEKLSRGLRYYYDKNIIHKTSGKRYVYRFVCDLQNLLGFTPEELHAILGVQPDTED
# Summary of the method: as §1
# SPDEF = molecular target: T4, SPDEF (Homo sapiens, UniProt O95238 1-335)
# T4 sequence: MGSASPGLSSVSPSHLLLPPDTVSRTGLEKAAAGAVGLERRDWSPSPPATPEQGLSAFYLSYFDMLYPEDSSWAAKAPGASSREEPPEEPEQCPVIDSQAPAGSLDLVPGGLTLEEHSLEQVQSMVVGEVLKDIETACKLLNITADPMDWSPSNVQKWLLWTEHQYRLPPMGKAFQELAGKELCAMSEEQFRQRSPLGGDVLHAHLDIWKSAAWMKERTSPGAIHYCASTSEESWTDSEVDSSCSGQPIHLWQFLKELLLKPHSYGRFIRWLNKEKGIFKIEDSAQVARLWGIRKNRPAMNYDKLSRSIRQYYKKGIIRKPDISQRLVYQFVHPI
# Summary of the method: as §1
# ETV7 = molecular target: T5, ETV7 (Homo sapiens, UniProt Q9Y603 1-341)
# T5 sequence: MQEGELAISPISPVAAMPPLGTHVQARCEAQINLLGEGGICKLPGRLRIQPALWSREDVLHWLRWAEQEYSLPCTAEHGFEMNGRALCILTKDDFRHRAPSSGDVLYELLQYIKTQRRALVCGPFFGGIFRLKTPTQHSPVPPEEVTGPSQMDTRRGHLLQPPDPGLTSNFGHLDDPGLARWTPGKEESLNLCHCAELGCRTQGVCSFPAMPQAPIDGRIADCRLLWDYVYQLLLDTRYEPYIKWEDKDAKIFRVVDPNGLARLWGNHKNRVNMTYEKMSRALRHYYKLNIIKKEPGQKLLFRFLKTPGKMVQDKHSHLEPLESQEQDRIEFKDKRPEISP
# Summary of the method: as §1
# ELF5 = molecular target: T6, ELF5 (Homo sapiens, UniProt Q9UKW6-2 1-255)
# T6 sequence: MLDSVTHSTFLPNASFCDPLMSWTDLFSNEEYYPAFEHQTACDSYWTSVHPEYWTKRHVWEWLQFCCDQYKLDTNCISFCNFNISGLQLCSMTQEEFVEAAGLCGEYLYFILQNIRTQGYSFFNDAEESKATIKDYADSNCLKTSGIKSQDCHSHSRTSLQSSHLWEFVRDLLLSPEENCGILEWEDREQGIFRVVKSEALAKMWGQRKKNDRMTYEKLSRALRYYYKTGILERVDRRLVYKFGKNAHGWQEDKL
# Summary of the method: as §1
# ETV3 = molecular target: T7, ETV3 (Homo sapiens, UniProt P41162-2 1-143)
# T7 sequence: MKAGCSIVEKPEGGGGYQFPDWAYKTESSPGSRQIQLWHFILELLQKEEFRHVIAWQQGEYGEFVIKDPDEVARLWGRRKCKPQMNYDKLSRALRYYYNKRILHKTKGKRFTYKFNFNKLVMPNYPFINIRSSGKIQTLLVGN
# Summary of the method: as §1
# ETV6 = ETV6 (Homo sapiens, UniProt P41212 1-452)
# Chain of ETV6 (P41212 whole entry): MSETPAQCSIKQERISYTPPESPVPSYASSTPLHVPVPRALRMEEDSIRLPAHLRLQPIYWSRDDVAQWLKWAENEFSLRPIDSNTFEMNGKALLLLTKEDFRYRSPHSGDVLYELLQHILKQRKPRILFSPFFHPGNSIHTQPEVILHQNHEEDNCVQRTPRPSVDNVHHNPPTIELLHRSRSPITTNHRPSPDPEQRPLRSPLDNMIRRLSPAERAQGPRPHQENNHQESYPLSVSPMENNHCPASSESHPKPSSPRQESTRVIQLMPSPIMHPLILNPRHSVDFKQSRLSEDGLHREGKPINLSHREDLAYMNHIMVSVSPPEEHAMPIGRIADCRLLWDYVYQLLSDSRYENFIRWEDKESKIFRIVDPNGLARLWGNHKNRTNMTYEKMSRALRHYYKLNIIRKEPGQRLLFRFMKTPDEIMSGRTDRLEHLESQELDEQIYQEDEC
# Summary of the method: as §1
sequence,measurement,setting,value
GACATT,binding signal,ETV1,"1.26 fold enrichment (6-mer frequency, TF over GST control)"
same,binding signal,ERF,"1.22 fold enrichment (6-mer frequency, TF over GST control)"
same,binding signal,ETV3L,"1.17 fold enrichment (6-mer frequency, TF over GST control)"
same,binding signal,ETS2,"1.11 fold enrichment (6-mer frequency, TF over GST control)"
same,binding signal,SPDEF,"1.13 fold enrichment (6-mer frequency, TF over GST control)"
same,binding signal,ETV7,"1.07 fold enrichment (6-mer frequency, TF over GST control)"
same,binding signal,ELF5,"1.17 fold enrichment (6-mer frequency, TF over GST control)"
same,binding signal,ETV3,"1.21 fold enrichment (6-mer frequency, TF over GST control)"
same,binding signal,ETV6,"1.26 fold enrichment (6-mer frequency, TF over GST control)"
